# NALP1 yeast inh: NALP1 inflammasome inhibitors in reconstituted yeast, colorimetric, S. cerevisiae, triplicate retest. AID 2071, 2009. S. cerevisiae NALP1/ASC/caspase-1 growth, X-gal OD620, 72 h. hit rate 0.61% among 280,000. inhibition, % at 10 µM; in the data active = inhibition mostly above about 24%, no sharp cut-off; inactive = mostly below about 32%
# tim23-1 inh: growth inhibitors of tim23-1 mutant yeast, primary screen, luminescence, uHTS. S. cerevisiae tim23-1 growth, BacTiter-Glo luminescence, 24 h. inhibition, % at 20 µM. hit rate 1.3% among 330,000;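 active = growth inhibition of the mutant yeast at or above 50%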;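 note: temperature-sensitive mutant grown at 25 °C; plate controls were DMSO-treated mutant yeast for no effect and medium wells lacking yeast for full effect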
# TIM10 inh: growth inhibitors of isogenic TIM10 control yeast, primary screen, counter-screen for tim10-1 yeast inhibitor project, luminescence, uHTS; S. cerevisiae TIM10 strain growth, BacTiter-Glo luminescence, 24 h; inhibition, % at 10 µM; hit rate 1.4% among 330,000; AID 463195, 2010;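 active = inhibition of 40% or more at the single tested concentration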;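 note: wild-type TIM10 isogenic control strain grown at permissive 25 °C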
# tim10-1 inh: growth inhibitors of tim10-1 mutant yeast, primary screen, luminescence, uHTS | S. cerevisiae tim10-1 ts strain growth, BacTiter-Glo, 24 h | inhibition, % at 20 µM | hit rate 2.2% among 330,000 | AID 463190, 2010;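 active = inhibition of at least 40%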;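 note: mutant grown at 25 °C; 0% = DMSO wells with yeast and 100% = wells holding no yeast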
# NALP3 yeast inh: NALP3 inflammasome inhibitors in reconstituted yeast, primary screen, luminescence, uHTS. Yeast reconstituted NLRP3/ASC/caspase-1, beta-gal luminescence, 24 h. inhibition, % at 10 µM. hit rate 0.39% among 330,000;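 active = inhibition of 50% or more; inactive = inhibition below 50%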;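 note: plate controls were induced DMSO wells for no effect and uninduced yeast grown without galactose for full effect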
# tim23-1 conf: tim23-1 mutant yeast growth inhibitors, confirmation, luminescence, single concentration; S. cerevisiae tim23-1 growth, BacTiter-Glo luminescence, 24 h; AID 463218, 2010; hit rate 83% among 4,400; shares compounds with tim23-1 inh; inhibition, % at 20 µM;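 active = inhibition above about 39% in either of two replicate wells at 20 µM, limit read from the data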;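 note: temperature-sensitive tim23-1 mutant grown at 25 °C; 0% = DMSO wells with yeast and 100% = medium wells without yeast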
# * hit, by the source's call; x = no result given. Rows were chosen to be rich in hits. Some 4.1% of all compounds tested hit in one or more screens of this group.
SMILES,NALP1 yeast inh,tim23-1 inh,TIM10 inh,tim10-1 inh,NALP3 yeast inh,tim23-1 conf
O=C(CN1C(=O)C(=O)N(Cc2ccco2)C1=O)c1c[nH]c2ccccc12,-1.1,17.4,3.9,20.9,7.9,x
COc1ccc(-c2cccc(C3CC=CC4C3C(=O)N(Cc3ccccc3)C4c3ccc4ccccc4c3)c2)cc1 (stereo unspecified),1.6,31.4,35.2,29.4,32.0,x
CN(C(=O)C1CC1)C1CCS(=O)(=O)C1 (stereo unspecified),x,-5.8,-8.2,-30.6,5.6,x
CCc1nc2cc(C)nn2c2nc3ccccc3n12,2.6,17.0,10.0,5.9,-1.8,x
O=[N+]([O-])c1ccccc1/C=C/c1ccc2ccccc2n1,18.4,22.1,2.4,-3.5,29.1,x
O=C(CSc1nnnn1C1CCCC1)c1ccc2c(c1)OCCO2,15.1,52.5*,33.6,39.0,9.4,45.5*
COc1ccc(N2CCN(c3nc4cc(C)ccc4cc3C=O)CC2)cc1,-2.9,52.0*,24.8,-19.1,24.7,45.0*
O=C(Nc1oc2ccccc2c(=O)c1-c1ccc(Br)cc1)c1ccco1,4.2,52.0*,24.2,19.4,29.2,41.1*
Cc1nc(-c2ccccc2)sc1C(N)=O,18.5,95.9*,6.3,16.6,17.6,7.3
Nc1ccc(N=Nc2ccccc2)c2cccnc12,26.4,58.6*,20.7,36.4,43.5,50.5*
c1ccc(-c2ccnc3nc(N4CCN(c5ccccc5)CC4)nn23)cc1,-1.3,51.4*,30.1,17.0,15.6,37.0
CCCN1C(=O)/C(=C/c2ccc(C)o2)SC1=Nc1ccc(OC)cc1,9.0,-0.2,-5.0,-7.3,30.8,x
O=C(O)c1ccc(-n2nc(C(F)(F)F)c3c2-c2ccoc2CC3)cc1,10.4,14.2,2.7,15.9,-4.2,x
COc1ccc(-c2c(NC(=O)c3ccco3)oc3c(C)cccc3c2=O)cc1,27.3,50.6*,25.8,34.5,12.9,42.8*
Sc1nnc(-c2ccc(Cl)cc2)n1Cc1ccccc1,x,20.9,18.3,15.6,17.4,x
CCN(CC)c1ccc(N=Cc2ccccc2[N+](=O)[O-])cc1,32.6,31.6,3.8,17.2,35.1,x
CCN(CC)c1nc(-c2ccccc2)nc2ccccc12,16.3,51.3*,32.1,26.9,18.2,42.6*
COc1ccc(S(=O)(=O)N2CCN(Cc3cccc(Cl)c3)CC2)cc1,5.8,51.4*,26.0,26.5,24.3,52.6*
COc1cccc(CNC(=O)c2cc3c(C)nc4ccccc4c3o2)c1,4.3,11.6,-27.3,9.1,11.2,x
COc1ccc(S(=O)(=O)Nc2ccc(-n3cccc3)cc2)cc1,13.6,55.2*,21.4,36.7,24.2,49.7*
CC(=O)c1ccc(NC(=S)NC(=O)Cc2ccc(Cl)cc2)cc1,-0.4,-22.3,-8.2,-27.6,15.2,x
O=C(c1ccccc1Br)N1CCc2c([nH]c3ccccc23)C1,16.2,60.7*,17.3,13.7,14.1,36.0
CC(C)C(NC(=O)c1ccc(F)cc1)C(=O)Nc1cccnc1 (stereo unspecified),8.0,0.3,2.8,-3.7,0.3,x
COc1ccccc1OCC(=O)N/N=C/c1c(O)ccc2ccccc12,-10.1,59.1*,29.8,36.3,24.8,55.1*
Cc1cccc(C)c1NC(=O)C(C)N1CCCC1 (stereo unspecified),-9.8,-16.2,-9.8,2.8,7.1,x
CN1c2ccsc2/C(=N/Nc2ccccc2)CS1(=O)=O,5.2,52.8*,33.4,37.4,26.5,-40.1
COc1c(Cl)cc(Cl)cc1C(=O)Nc1ccc(NC(C)=O)cc1,12.0,45.0,27.4,27.6,35.4,x
Oc1c(Br)cc(Br)cc1CNc1cccc2cccnc12,7.7,57.0*,25.7,27.0,19.5,62.2*
O=C(Cn1nc(Cl)nc1Cl)c1ccc2c(c1)OCCO2,-12.5,54.6*,16.1,26.0,5.8,38.2
Nn1c(C2CCC2)nc2cc(Cl)ccc2c1=O,5.1,19.2,0.6,1.0,18.4,x
